Assay outcomes as filed in PubChem.
A selection: hits, their analogues and other compounds. The true share with any hit is near 0.93%.
GoLoco inh red = inhibitors of human Gai1-RGS12 GoLoco interaction (red fluorophore) | P63096 | Gai1:RGS12 GoLoco peptide FP, rhodamine, 10 min | Potency, µM (series often up to 61.6 µM), for the others: at the highest dose activity, negative = inhibition, actives largely listed as inhibitors | 230,000 compounds, 0.44% hits | AID 880; active means well fitted inhibition curve with a large enough effect, not every such curve was filed as active; inactive means no such curve, though single readings can be large or run the other way; further: potency means the concentration at half of the fitted maximal effect; nearly all actives have a fitted effect of over 30% in size
Target sequence (P63096 whole entry, looked up): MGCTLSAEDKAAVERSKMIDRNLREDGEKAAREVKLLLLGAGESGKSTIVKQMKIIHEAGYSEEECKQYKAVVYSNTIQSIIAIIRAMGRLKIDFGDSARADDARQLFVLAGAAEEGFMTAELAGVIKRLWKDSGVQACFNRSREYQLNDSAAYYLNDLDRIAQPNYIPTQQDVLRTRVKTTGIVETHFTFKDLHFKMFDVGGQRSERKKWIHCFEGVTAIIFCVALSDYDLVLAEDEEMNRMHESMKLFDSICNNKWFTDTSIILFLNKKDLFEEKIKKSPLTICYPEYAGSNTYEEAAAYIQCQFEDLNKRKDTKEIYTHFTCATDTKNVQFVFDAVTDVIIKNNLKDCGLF
TexasRed fluor = counter-screen for TRb-SRC2 inhibitors: fluorescence interference | TRb/SRC2 Texas Red total fluorescence interference | 280,000 compounds, 0.29% hits | Potency, µM (highest dose often 106 µM), for inactives: at the highest dose fluorescence change, negative = quenching | AID 1479; active means well fitted curve in either direction with a large enough effect; inconclusive means small, poorly fitted or top-dose-only effect; further: potency means the concentration at half of the fitted maximal effect
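Human TRb ligand-binding domain at 0.6 uM with 20 nM Texas Red SRC2 peptide in Tris buffer containing 1 uM T3 and 5% DMSO, incubated with compound 5 h at ambient temperature. Total fluorescence (555/632 nm) calculated as parallel + 2 × perpendicular.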
Coupling enz = counter-screen for Giardia aldolase inhibitors: coupling enzyme system. coupling enzyme system counterscreen, AmpLite Red fluorescence. activity change, negative = inhibition, % at 58.2 µM, hits read low. 290,000 compounds, 0.67% hits. AID 2472; in the data active means activity change below about -30%
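Activity here indicates interference with the coupling reaction, not aldolase inhibition. Compounds at 57.5 uM final met coupling enzymes for 10 min at RT; substrate and AmpLite Red detection followed, with a 525/598 nm fluorescence read after 20 min.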
TRb SRC2 PPI = inhibitors of human thyroid hormone receptor beta-SRC2 interaction; TRbeta-SRC2 peptide binding, fluorescence polarization; receptor liganded with 1 µM T3; Potency, µM (titrated, usually from 106 µM), for the others: at the top dose activity change, negative = inhibition, hits mostly inhibitors; AID 1469; 280,000 compounds, 0.065% hits; active means well fitted inhibition curve with a large enough effect; inconclusive means small, poorly fitted or top-dose-only effect, or effect the other way;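 further: potency means the concentration at half of the fitted maximal effect; plate controls were bound peptide for no effect and peptide without receptor for full effect; nearly all actives have a fitted effect of over 50% in size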
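Compounds were added to 0.6 uM TRb ligand-binding domain and 20 nM Texas Red-labeled SRC2 peptide in Tris buffer containing 1 uM T3, incubated 5 hr at ambient temperature, then read by fluorescence polarization.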
The depositor's hits bear a star; ! = a repeat was not active; [ ] = remark or other dose. Unless noted, on the % scale 0 is the no-effect control and ±100 the full control effect.

N#Cc1c(N)sc(=S)c2c1CCCCC2 was read as GoLoco inh red 25µM*, TexasRed fluor 4%, Coupling enz -33* and TRb SRC2 PPI -14%.
Screening Cc1cc(C(F)(F)F)nn1-c1nc(-c2ccccc2)cc(C(F)(F)F)n1 returned TexasRed fluor 1% and TRb SRC2 PPI 4%.
Screening CCN1CCN(C(=S)c2ccc(Cl)cc2)CC1 returned GoLoco inh red -11%, TexasRed fluor 0%, Coupling enz -54* and TRb SRC2 PPI 7%.
Cc1cccc(OCCC(=O)NCC(=O)Nc2cccc(C)c2C)c1 was read as GoLoco inh red -3%, TexasRed fluor 0%, Coupling enz -35* and TRb SRC2 PPI 2%.
For CC(C)c1ccc(/C=C2\C=C(c3ccc4ccccc4c3)OC2=O)cc1 the results were GoLoco inh red -5%[14.2 µM].
COC(=O)c1ccc(=O)c2nc3/c(=C/O)c(O)cc(=O)c3[nH]c12 was read as GoLoco inh red 3%, TexasRed fluor 25µM*[quencher], Coupling enz -7 and TRb SRC2 PPI inconclusive.
Screening FC(F)(F)c1ccccc1NC(=S)Nc1cccc2cnccc12 returned GoLoco inh red 10%, TexasRed fluor -2%, Coupling enz -25 and TRb SRC2 PPI -2%.
COc1cccc(CNC(=O)CCn2c(=O)c3cccn3c3ccc(F)cc32)c1OC was read as TexasRed fluor inconclusive and TRb SRC2 PPI -1%.
Cc1onc(-c2ccccc2Cl)c1C(=O)N1CCC(C)CC1 was read as Coupling enz 1.
COc1ccc(OCc2cc(C(=O)N(C)C3CCOCC3)no2)c2ccccc12 was read as Coupling enz -37*.
`COc1ccc(N=C2NC(=O)S/C2=C\c2ccc(N(C)C)cc2)cc1` gave GoLoco inh red -96%, TexasRed fluor 50µM*[fluorescent], Coupling enz 1 and TRb SRC2 PPI 32µM*.
Screening COC1(OC)N=C(N)C2(C#N)C(c3ccccc3)NC(C)=CC12C#N (configuration not stated) returned GoLoco inh red -16%, TexasRed fluor 0%, Coupling enz 5 and TRb SRC2 PPI 2%.
FC(F)(F)c1cccc(N2CCN(c3ncnc4c3nc3n4CCCC3)CC2)c1 was read as TexasRed fluor 6% and TRb SRC2 PPI -1%.
`CC1=CC(C#N)(C#N)C(C#N)(C#N)C(c2ccccc2)N1` (configuration not stated) gave GoLoco inh red 32µM*, TexasRed fluor 9%, Coupling enz -9 and TRb SRC2 PPI -3%.
`COc1ccc(C(=O)OCC[N+]2(C)CCOCC2)cc1` gave GoLoco inh red 7.9µM*, TexasRed fluor 2%, Coupling enz -4 and TRb SRC2 PPI 1%.
Screening CCOc1ccccc1C(=O)Nc1nnc(COC)s1 returned GoLoco inh red 50µM*, TexasRed fluor -20%, Coupling enz 0 and TRb SRC2 PPI 4%.
For CC(C)NC1=C(Cl)C(=O)c2ccccc2C1=O the results were GoLoco inh red 13%, TexasRed fluor -3%, Coupling enz -42* and TRb SRC2 PPI 8%.
Screening CC1CCN(S(=O)(=O)c2ccc3c4c2CC(=O)N4CC(C)S3)CC1 (configuration not stated) returned Coupling enz -33*.
`CC1(C)Cc2c(C#N)c(NCC3CCCO3)nc(-c3ccco3)c2CO1` (configuration not stated) gave GoLoco inh red -6%, TexasRed fluor 2%, Coupling enz -7 and TRb SRC2 PPI 4%.
`CC[C@H](C)C(=O)O[C@H]1CCC=C2C=C[C@H](C)[C@H](CC[C@@H]3C[C@@H](O)CC(=O)O3)[C@H]21` gave GoLoco inh red -4%, TexasRed fluor -2%, Coupling enz 0 and TRb SRC2 PPI -1%.
Screening C[N+]12CCCCC1[C@@H](CO)CCC2 (some centres not stated) returned GoLoco inh red 4.5µM*, TexasRed fluor -2%, Coupling enz 3 and TRb SRC2 PPI -2%.
Screening CCc1ccc(NCc2cccn2-c2nnc(N3CCCCCC3)s2)cc1 returned TexasRed fluor inconclusive and TRb SRC2 PPI -8%.
COc1cccc2c1C(=O)c1c(O)c3c(c(O)c1C2=O)C[C@@](O)(C(C)=O)C[C@@H]3O[C@H]1C[C@H](N)[C@H](O)[C@H](C)O1 was read as GoLoco inh red 1.6µM*, TexasRed fluor 45µM*![fluorescent], Coupling enz -52*! and TRb SRC2 PPI 22µM*!.
Screening CC(=O)N1CCN(c2ccc(NCc3ccc4c(c3)OCO4)cc2)CC1 returned GoLoco inh red -39%, TexasRed fluor 12%, Coupling enz -33* and TRb SRC2 PPI 40µM*.
For Cc1cc(Cc2cc(C)cc(C(C)(C)C)c2O)c(O)c(C(C)(C)C)c1 the results were TexasRed fluor 2%[201 µM] and TRb SRC2 PPI 1%[201 µM].
CC(=O)[C@]1(O)Cc2c(O)c3c(c(O)c2[C@@H](O[C@H]2C[C@H](N)[C@H](O)[C@H](C)O2)C1)C(=O)c1c(O)cccc1C3=O was read as GoLoco inh red 0.79µM*, TexasRed fluor 45µM*[fluorescent], Coupling enz -35* and TRb SRC2 PPI 22µM*.
Screening CC1=C(/C=C/C(C)=C/C=C/C(C)=C\C(=O)O)C(C)(C)CCC1 returned GoLoco inh red 7%, TexasRed fluor 28µM*![fluorescent], Coupling enz 7 and TRb SRC2 PPI 22µM*!.
For Nc1c(C(=O)NCc2ccco2)c2nc3ccccc3nc2n1CCc1ccc(F)cc1 the results were GoLoco inh red 152%, TexasRed fluor -3%, Coupling enz -34* and TRb SRC2 PPI -19%.
`COc1cc(-c2ccc(N=Nc3ccc4c(S(=O)(=O)O)cc(S(=O)(=O)O)c(N)c4c3O)c(OC)c2)ccc1N=Nc1ccc2c(S(=O)(=O)O)cc(S(=O)(=O)O)c(N)c2c1O` gave GoLoco inh red 30%, TexasRed fluor 16µM*[fluorescent], Coupling enz -57* and TRb SRC2 PPI 25µM*.
For O=C(Nc1nc2c(s1)CCc1ccccc1-2)c1cccs1 the results were GoLoco inh red 6%, TexasRed fluor 1%, Coupling enz -11 and TRb SRC2 PPI 7%.
Screening O=C(Nc1ccc2c(c1)OCO2)C1CCCCC1 returned Coupling enz 2.
`Cc1ccc2c(c1)N(C(=O)C1CCN(S(=O)(=O)c3c(C)noc3/C=C/c3ccccc3F)CC1)CCO2` gave TexasRed fluor -10% and TRb SRC2 PPI 3%.
CN(C)c1ccc(N/C=C/C(=O)C(C)(C)C)cc1 was read as GoLoco inh red -5%, TexasRed fluor inconclusive, Coupling enz -29 and TRb SRC2 PPI 45µM*.
Screening CCCCn1c(SCC(=O)Nc2ccc(OC)cc2)nc2ccc(N3CCOCC3)cc2c1=O returned GoLoco inh red 3%, TexasRed fluor -1%, Coupling enz -32* and TRb SRC2 PPI -15%.
`CC1CC(OCC(O)CN2CCN(Cc3ccccc3)CC2)CC(C)(C)C1` (configuration not stated) gave GoLoco inh red -2%, TexasRed fluor 0%, Coupling enz 3 and TRb SRC2 PPI 3%.
N#Cc1cc2c(=O)n3ccccc3nc2n(-c2nnc(SCc3ccccc3Cl)s2)c1=O was read as TexasRed fluor 0% and TRb SRC2 PPI -3%.
